Over roughly 68,000 sequences, “fluorescence intensity (a.u.)” has its median near 9,100; the highest 2% begin near 16,000. The sample holds the highest values, similar sequences and a random draw of the others, so the mix is not that of the screen.

Sequence of OsWRKY34 (Q0JBA9 entry or part of it): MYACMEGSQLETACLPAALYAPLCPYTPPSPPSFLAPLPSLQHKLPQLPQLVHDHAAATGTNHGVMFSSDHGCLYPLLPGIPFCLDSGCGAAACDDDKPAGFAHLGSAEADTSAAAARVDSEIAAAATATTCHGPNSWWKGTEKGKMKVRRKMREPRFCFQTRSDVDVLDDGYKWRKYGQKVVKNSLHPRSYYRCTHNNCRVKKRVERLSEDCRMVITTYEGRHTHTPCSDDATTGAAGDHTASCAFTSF

This experiment has as its target OsWRKY34 (Oryza sativa, UniProt Q0JBA9 1-250). Kind of experiment: protein-binding microarray (RPBM); PBS, 2% BSA, 51.3 ng/ul salmon testes DNA, 50 uM zinc acetate, 200 nM TF, 25 C, 1 h; high values mean tight binding. The settings on record: protein: recombinant; tags: N-terminal polyhistidine and DsRed monomer fusion (pET32a); label: CyDye5-dUTP incorporated in the synthesized complementary strand; 3' TTTTT single-stranded linker to array surface; dsDNA, one strand shown. The procedure, abridged: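 An Axon 4000B scanner gave the binding signal as per-feature fluorescence intensity in arbitrary units. This followed washing of a custom Agilent array that had been incubated for 1 h at 25 °C with 200 nM protein in PBS, 2% BSA, salmon testes DNA and 50 µM zinc acetate. The proteins were transcription factors fused at the N-terminus to polyhistidine and DsRed, expressed in E. coli BL21-CodonPlus and purified on Ni–NTA.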
Turning to “GAACAACAACATGCCGCACGTGCGTATATATATATATATCCGGAGTCACCTAGTGCAG”, the binding signal is 10800 fluorescence intensity (a.u.).

In the case of “TGACCACCATTGCTGCTTCTGCTTCTTCTTGTATGTATACCGGAGTCACCTAGTGCAG”, the binding signal was 17200 fluorescence intensity (a.u.).

On to “TTTCTTTGTTGTCTCACTTTCCCTTTTTCCACTTCTTTTTCGGAGTCACCTAGTGCAG”, for which the binding signal was 11700 fluorescence intensity (a.u.).

Consider “CTTACTACCTCCGTATTTTAGTGTATGATGCCGTTGACTTCGGAGTCACCTAGTGCAG”, for which the binding signal is 14500 fluorescence intensity (a.u.).

For the sequence “TGTTTTATTTTTAGGATACTTCTACCTTTTTTCGCTTTGACGGAGTCACCTAGTGCAG”, the binding signal is 9510 fluorescence intensity (a.u.).

For the sequence “CAAACGTTGGAAAAAAGTCAACGGCGTCATATATTTTAATCGGAGTCACCTAGTGCAG”, the binding signal was 15800 fluorescence intensity (a.u.).

For the sequence “AAGCCCAACGTGCTTCATCTCTTCTTCTATCTTATCTTCTCGGAGTCACCTAGTGCAG”, the binding signal is 8190 fluorescence intensity (a.u.).

Turning to “CTGGGGAGGGCGACGGCGCAGTGCGGGGTGGACGGGAGCGCGGAGTCACCTAGTGCAG”, the binding signal was 8270 fluorescence intensity (a.u.).

Consider “AGTCCATCTAATTCGGCTGCACTCTTTTTCCCCTGTGAAGCGGAGTCACCTAGTGCAG”, for which the binding signal was 8530 fluorescence intensity (a.u.).

Consider “TTCTTCCCAGATCGTGCTTCTCCCACTCGGATCAGCCGCCCGGAGTCACCTAGTGCAG”, for which the binding signal was 8110 fluorescence intensity (a.u.).

For the sequence “ATGTATGACGCCGTTGACTTTTCGACCAACGTTTATTCGTCGGAGTCACCTAGTGCAG”, the binding signal is 30200 fluorescence intensity (a.u.).

For “CGTTGACTTTTCTAAACATGTTTGACCGTTCGTCTTATTCCGGAGTCACCTAGTGCAG”, the binding signal was 28400 fluorescence intensity (a.u.).

Take “TGACTTTTTAGCATATGTTTGACCGCTCGTCTTATTCAAACGGAGTCACCTAGTGCAG”: the binding signal was 8220 fluorescence intensity (a.u.).

With “TTGACTTTTTAGCACATGTTTGACCGTTCGTCTTATTCAACGGAGTCACCTAGTGCAG”, the binding signal is 8480 fluorescence intensity (a.u.).

Turning to “CATTGACTTTTTTAAACATGTTTGACTGTTCGTCTTATTCCGGAGTCACCTAGTGCAG”, the binding signal was 11500 fluorescence intensity (a.u.).

With “CAGATCGACTCGACTCGACCAGGTTCTCTCGTTTTTACTCCGGAGTCACCTAGTGCAG”, the binding signal was 9940 fluorescence intensity (a.u.).

For the sequence “CTCTCTCTCTGCTGCTGCTCTCTAATCAGTAACCAGTAGTCGGAGTCACCTAGTGCAG”, the binding signal was 9580 fluorescence intensity (a.u.).

For “TTGTTTATTTAAGGTGTGATTGTATTTGGATCATGTTTTGCGGAGTCACCTAGTGCAG”, the binding signal is 8980 fluorescence intensity (a.u.).

On to “GGGGTATAATTTGTGTCTTAGCTGATAGAATGTGCAGTTGCGGAGTCACCTAGTGCAG”, for which the binding signal is 9980 fluorescence intensity (a.u.).

Consider “AAGGACCCAGCTGTTCGCCACGTGTGCGTGTTGACTTCCACGGAGTCACCTAGTGCAG”, for which the binding signal is 9780 fluorescence intensity (a.u.).

For the sequence “ATAGTACGAATGGTTAGCCCAAAAGTCAGTGTCTTCATTCCGGAGTCACCTAGTGCAG”, the binding signal was 10300 fluorescence intensity (a.u.).

As to “CACTGCTTCTCACCCAACTCGCGCGCGCCATTCCTTGCCTCGGAGTCACCTAGTGCAG”, the binding signal was 11600 fluorescence intensity (a.u.).

In the case of “TCTATATTGCTATTTTCATTTTAAAACTATTTCTTGCCACCGGAGTCACCTAGTGCAG”, the binding signal is 10300 fluorescence intensity (a.u.).

Regarding “TAATATTAATAAATAAAAAACCAGCGGTCGAACCGTTGACCGGAGTCACCTAGTGCAG”, the binding signal is 13000 fluorescence intensity (a.u.).

In the case of “AATACTACCTCCGTTTTAAAATGTTTGACGCCGTTGATATCGGAGTCACCTAGTGCAG”, the binding signal is 8440 fluorescence intensity (a.u.).

For “CTCCGTCGCCACTCACACCCATGGCCTTGACCGCTACTAGCGGAGTCACCTAGTGCAG”, the binding signal is 9550 fluorescence intensity (a.u.).

In the case of “TCCCTAAATATTTGACGCCGTTGACTTTTTTAAACATGTTCGGAGTCACCTAGTGCAG”, the binding signal is 26400 fluorescence intensity (a.u.).

With “CACCCAAGCCAAGCCCACGACCCGCACCGCAACACGCACACGGAGTCACCTAGTGCAG”, the binding signal is 8520 fluorescence intensity (a.u.).

“CTGCGGGAGGACGGGTCCGGGGCGGGGTCCGGGTCGGTGCCGGAGTCACCTAGTGCAG”: the binding signal was 9780 fluorescence intensity (a.u.).

On to “GTTACCCCGATTAGTTAGTTTATGTTGTACATGCTGTTGACGGAGTCACCTAGTGCAG”, for which the binding signal is 11000 fluorescence intensity (a.u.).

For “CTTACTCTCTCCGTCTCTAAATATTTGACGCCGTTGACTTCGGAGTCACCTAGTGCAG”, the binding signal is 12900 fluorescence intensity (a.u.).

In the case of “ATATCTGCTTCTACGTCGTCTACGAAGCCGCCGAGACGTCCGGAGTCACCTAGTGCAG”, the binding signal was 9320 fluorescence intensity (a.u.).

As for “CGGTTGCTCCTTTGCCTAATCACTCAATTCCAGTAACTTTCGGAGTCACCTAGTGCAG”, the binding signal is 8760 fluorescence intensity (a.u.).

As to “GACTTTTTAGCACATGTTTGACCGTTCGTCTTATTCAAAACGGAGTCACCTAGTGCAG”, the binding signal is 10800 fluorescence intensity (a.u.).

In the case of “TTAGGTCGGGTTTTTCCCGTTTCTCGTTTCTATGGCGATGCGGAGTCACCTAGTGCAG”, the binding signal is 8750 fluorescence intensity (a.u.).

“GTTGACTTTTTTAAACATGTTGGACCGTTCGTCTTATTCACGGAGTCACCTAGTGCAG”: the binding signal was 9150 fluorescence intensity (a.u.).

With “ACCGTTGACTTTTTAGCACATGTTTGACCGCTCGTCTTATCGGAGTCACCTAGTGCAG”, the binding signal was 54800 fluorescence intensity (a.u.).

Regarding “GAATCTGCTTCTCATTCTTTTTTTCTTGCTGATCATCATGCGGAGTCACCTAGTGCAG”, the binding signal was 10200 fluorescence intensity (a.u.).

Consider “CTCTGTAATATATCATTATGACTGCTAATTCGTCTATTTTCGGAGTCACCTAGTGCAG”, for which the binding signal is 8080 fluorescence intensity (a.u.).

“TCTGTATTAGCGTTCGGTTGTTTTATTTGACTTTCCAAATCGGAGTCACCTAGTGCAG”: the binding signal was 8360 fluorescence intensity (a.u.).

Take “AAACCTCGCATGCCAATAGTTGGGAACGCCGGGGCGGGGTCGGAGTCACCTAGTGCAG”: the binding signal is 9340 fluorescence intensity (a.u.).

Consider “CCCTTGACAGCACAGAGGCAACAGCAAAACACACTCTCATCGGAGTCACCTAGTGCAG”, for which the binding signal was 8580 fluorescence intensity (a.u.).

In the case of “TACTCCCTCCGTTTTTTAATAGATGACGCCGTTGACTTTTCGGAGTCACCTAGTGCAG”, the binding signal is 16100 fluorescence intensity (a.u.).
